Data reported in the supplement of paper PMC6555819.

How the values were obtained:
Assay in all cases: PBM binding z-score (relative to random genomic background probes); higher = stronger binding; sequences stand for … in GC…GCGATTGACAGCGTAGAATGAAGG
[1] = system: PPARg:RXRa DBDmut IVT, anti-RXR (DBD mutation: RXRa K156A/R161A, NR concentration 270 nM, RXRa partner concentration 90 nM)
Summary of the method: (§1)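 On custom Agilent 4×180K arrays, double-stranded probes with 34-nt variable regions carried direct-repeat seeds, single-nucleotide variants, half-site ablations or random human genomic background. Ligand-free nuclear receptor dimers were applied for 1 h, and binding was read with antibodies against each partner (one per run). Binding z-scores come from regression-normalized fluorescence, with the random background probes as reference.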

[2] = system: PPARg:RXRa IVT, anti-PPARg (NR concentration 270 nM, RXRa partner concentration 90 nM)
Summary of the method: as §1

[3] = system: PPARg DBDmut:RXRa IVT, anti-PPARg (DBD mutation: PPARg1 K132A/R137A, NR concentration 270 nM, RXRa partner concentration 90 nM)
Summary of the method: as §1

[4] = system: PPARg DBDmut IVT, anti-PPARg (DBD mutation: PPARg1 K132A/R137A, NR concentration 270 nM)
Summary of the method: as §1

[5] = system: PPARg homodimer (NR concentration 180 nM)
Summary of the method: as §1

[6] = system: PXR:RXRa (NR concentration 270 nM, RXRa partner concentration 90 nM)
Summary of the method: as §1

[7] = system: PXR homodimer (NR concentration 270 nM)
Summary of the method: as §1

[8] = system: RARa:RXR (NR concentration 270 nM, RXRa partner concentration 90 nM)
Summary of the method: as §1

[9] = system: RARa homodimer (NR concentration 270 nM)
Summary of the method: as §1

[10] = system: RARb:RXRa (NR concentration 270 nM, RXRa partner concentration 90 nM)
Summary of the method: as §1

Sequence | PBM binding z-score [1] | PBM binding z-score [2] | PBM binding z-score [3] | PBM binding z-score [4] | PBM binding z-score [5] | PBM binding z-score [6] | PBM binding z-score [7] | PBM binding z-score [8] | PBM binding z-score [9] | PBM binding z-score [10]
TAGCATAGGTCATGGGCCAGTATACCACGCGAAC | 0.625 | 2.53 | 0.682 | 0.0731 | 2.07 | 3.23 | -0.144 | 4.27 | 0.528 | 4.41
CGAACTAGGTCAGAACAGGACAGAGAAGGATGAT | 7.13 | 7.18 | 1.45 | 0.658 | 0.782 | 0.74 | 0.047 | 0.515 | 0.919 | 2.88
ACTAGCAGGCCAAGTTTGGGTCACTCACACAAAG | 0.874 | 1.38 | -1.02 | 0.437 | 0.553 | 0.973 | 0.229 | 1.62 | -0.272 | 2.06
ATCGAGAGGTCGAGGTGAGTATAGAGAAAGGGAA | -0.102 | 1.75 | 0.955 | 0.168 | 0.817 | 1.9 | -0.0163 | 2.63 | -0.363 | 3.14
TAGCCTAGGTCATTGGGCCATTATAGTACGCATC | 3.37 | 4.19 | 0.472 | 0.314 | 2.65 | 1.86 | -0.263 | 2.7 | -0.217 | 3.56
ACTCGGAGGACAAAGGGCAGAGCTACGCCAGTGA | 0.11 | 0.678 | -1.42 | -1.85 | 0.364 | -0.273 | -0.407 | 0.077 | -0.16 | 2.17
CCTAGCAGGCCAGGGTCTCTCAAGCATTTCGCTT | -0.0358 | -0.785 | -1.73 | -1.57 | -0.714 | -0.908 | -0.933 | -0.825 | -1.17 | -0.0781
GCGACTGGGGCATCAGCAGGTTACCAAAACTTAA | 3.95 | 3.39 | -1.31 | -0.989 | 0.651 | -0.0279 | -0.564 | 0.57 | -0.274 | 0.893
AGAATGAGGTTACCAAAGATCAGGAAAACGCTTG | 4.01 | 3.35 | 0.931 | 0.626 | 0.925 | 1.57 | -0.0296 | 2.1 | 0.339 | 1.95
CCCATTAGTTGACCATAAGGGCAACCGAAGCTCG | -0.253 | 0.593 | 0.0546 | -0.0766 | 2.18 | 0.867 | 0.974 | 1.05 | 1.57 | 1.7
AGAATGAGGTTATACGTAGATCAGGGGAGAAAGT | 4.24 | 2.13 | 1.07 | 0.577 | 0.74 | 1.36 | 0.423 | 1.87 | 1.13 | 1.45
CGAGCTAGGTCAAGGACAGTGAATCTCCGCACGC | 3.38 | 2.99 | -0.96 | -1.07 | 1.61 | 1.01 | -0.22 | 2.02 | 0.121 | 3.74
ATCGAAAGTTCGTGAGGTGAGTATACAGAAAGGC | -1.13 | 0.316 | 0.654 | 0.402 | 0.342 | 1.08 | 0.69 | 1.39 | 0.453 | 2.17
ATACCAAGGTGGTCGTGAGGTCGTTGATACTAAC | -0.434 | 0.335 | 0.113 | 0.0753 | 0.722 | 2.61 | 1.69 | 1.99 | 0.748 | 1.08
GCTGCTAGGTCAGTTTGGTCAGCTAACGGGTACG | 2.93 | 2 | -0.859 | -0.221 | 0.433 | 0.0587 | -0.275 | 0.504 | -0.322 | 3.1
ATATGTAGCTTATCGGGTCATTCAGTTTGCGCAT | 1.01 | 1.81 | 1.36 | 1.64 | 1.05 | 3.2 | 8.3 | 2.8 | 0.765 | 1.72
TAGCCTAGGTCATCCGGGCCAGTATAGTGTCGGC | 1.42 | 2.94 | 0.0914 | -0.657 | 1.35 | 2.07 | 0.0405 | 2.61 | -0.259 | 3.77
AGAACGAGGGCACGCTGAGCTGATAGCAGAGTAG | 4.56 | 3.89 | 0.483 | -0.228 | 0.179 | -0.0742 | -0.541 | 0.485 | -0.937 | 2.39
CAAACTAGGTCAGAACAGGACAGTGAAGGATGAT | 7.14 | 7.34 | 4.2 | 3.64 | 1.77 | 1.06 | 0.211 | 1.32 | 1.02 | 3.24
TCATATAGGTAAATGCTAAGTGAAAGTCCGATCT | 4.03 | 2.11 | 0.478 | 0.946 | 0.521 | 0.632 | 0.372 | 0.974 | 0.763 | 0.453
CCTAGTTGGTCCGGAGGTCACACACCGGATATGA | 0.0727 | 1.77 | -0.285 | 0.613 | 2.74 | 4.13 | 1.54 | 4.43 | 1.45 | 3.47
CGTCCAAGGTCAAGGACAGTGAAAGAGACTCGAA | 3.23 | 3.38 | 1.03 | -0.206 | 2.55 | 3.63 | 0.575 | 4.25 | 1.12 | 5.22

Sequence | PBM binding z-score [1] | PBM binding z-score [2] | PBM binding z-score [3] | PBM binding z-score [4] | PBM binding z-score [5] | PBM binding z-score [6] | PBM binding z-score [7] | PBM binding z-score [8] | PBM binding z-score [9] | PBM binding z-score [10]
TCTAGTTGGTCACGGAGGTCAGACACGACGGGTA | 2.48 | 3.14 | 0.816 | 0.0631 | 2.07 | 2.96 | 0.703 | 2.79 | 0.955 | 3.26
AGAACGACGGCACGCTGAGTTGATAGCAGAGTAG | -0.407 | -0.737 | -0.755 | -1.05 | -0.628 | -0.462 | 0.0818 | -0.447 | -0.252 | -0.524
TCAGACAGGTGGAGGTAACTCAGGTACGCAGTCG | 1.72 | -0.0459 | 0.459 | -0.319 | 0.082 | 0.506 | 0.154 | 0.233 | 0.265 | 0.399
CCGAGTAGGTTATGGGGCATTCCGGCAACGGTGA | 3.2 | 3.14 | 0.204 | -0.0547 | 0.995 | -0.218 | -0.17 | 0.0767 | 0.0897 | 0.966
CCGACTGGGGCATAAGGTTCCCATAAGCCAGCCC | 1.82 | 2 | -1.14 | -1.53 | -0.0208 | -0.582 | -0.205 | -0.563 | 0.262 | 0.252
AGAACGAGCGCACGCTGAGTTGATAGCAGAGTAG | -0.589 | -0.892 | -0.82 | -1.39 | -1.63 | -0.74 | -0.523 | -0.952 | -1.05 | -1.05
TCTCGTAGATCAAGCAGGTTAAGAAAGCCTGAGT | 1.63 | -0.598 | -0.611 | -0.106 | -0.511 | 0.225 | -0.267 | 0.111 | -0.712 | -0.255
AATACAGGGTCATCGTCGGCCAGAGTACGCACAG | 2.45 | 4.09 | 1.99 | 1.48 | 3 | 4.39 | 0.762 | 5.31 | 1.13 | 4.46
ACTATTAGTTGAGACGAAGGCAACCGATAGGTTG | -0.511 | -0.28 | 1.16 | 0.396 | 0.149 | -0.912 | -0.243 | -0.552 | 0.662 | -0.23
TATACAGGGTCAAAGGCCAGCGTACGAATGTCGA | 2.18 | 4.79 | 2.29 | 0.981 | 3.54 | 4.34 | 0.322 | 6.38 | 1.26 | 4.46
TCTCGGAGGACACGAATGTCAGAGCTTTCCAGAG | 1.02 | -0.236 | -0.725 | -1.02 | -0.998 | -0.181 | -0.893 | -0.129 | -0.458 | 1.47
TCTATTAGTTGATTAGGGCATCCGAAACAGCGGA | 2.14 | 1.16 | 0.865 | 0.919 | 1.28 | 0.607 | 0.652 | 0.754 | 1.52 | 0.788
ATCTCTAGGAAACAAGTTCAGTGAAAGAGAGGAC | -0.477 | 0.373 | 0.113 | 0.509 | 0.901 | 1.24 | 1.82 | 0.58 | 0.878 | 1.17
TCATATAGGTAAACGCTAGGTGAAAGTCCGATCT | 4.49 | 3.57 | 1.38 | 1.29 | 0.646 | 0.584 | 0.4 | 1.13 | 0.619 | 0.474
ATTGAAAGGTCGACGAGGTGAGTATACACCGTTT | 0.761 | 2.3 | 1.58 | 1.35 | 1.78 | 3.19 | 0.959 | 3.86 | 0.685 | 4.05
AGAATGAGGTTACCTAAGATCAGGGAAACGCTTG | 2.92 | 2.93 | 1.22 | 0.151 | 1.06 | 1.67 | 0.241 | 2.62 | -0.231 | 1.95
CGAACTAGGTCAAAGGTCAAAGTCGAGCCAACCA | 8.51 | 9.23 | 5.13 | 3.23 | 6.9 | 7.09 | 2.03 | 8.93 | 3.32 | 5.51
CGTCCAAGGTCCTAGGAGGTCAGTGAAGACAGAT | -0.235 | 0.579 | -1.17 | -1.02 | 1.48 | 3.01 | 0.587 | 2.87 | 0.328 | 2.42
CTACCAAGGTGAACAAGGTCTTTGATTACTATTC | 2.51 | 2.75 | 0.785 | 0.293 | 0.597 | 0.752 | 0.0854 | 0.973 | 0.482 | 1.72
CCTACTGGACCATTCAGAGGTCATTGATCATATG | 2.24 | 1.98 | 0.483 | 0.13 | 3.36 | 4.92 | 3.43 | 4.69 | 1.66 | 2.8
CCTACTGGGCCAAAGGTCATTCATTCCAATGCTC | 5.26 | 6.63 | 2.52 | -0.185 | 4.56 | 5.58 | 2.49 | 6.3 | 1.85 | 4.46
GCTATTAGTTGACAGGGCAACCGAATGATTCTCG | 0.297 | 0.029 | 0.0418 | 0.353 | 0.467 | -0.171 | 0.105 | -0.228 | 0.00268 | 0.489
